Bead autofluor = compound fluorescence in toxin protease inhibitor counterscreen; compound autofluorescence counterscreen, microsphere flow cytometry; active compounds read high; fluorescence intensity (no concentration beside the values); hit rate 3.1% among 360,000; in the data active = fluorescence intensity above about 16000; inconclusive = no clear call, values can overlap the other calls
CCHFV vOTU inh = CCHFV vOTU protease inhibition; Pep-AMC fluorescence; hit rate 0.55% among 370,000; inhibition, % at 11.5 µM; in the data active = inhibition above about 30%
BoNT F protease = inhibitors of Botulinum neurotoxin F light chain protease; Multiplex microsphere protease cleavage assay, flow cytometry; inhibition, % at 10 µM; hit rate 0.22% among 360,000; AID 588497; in the data active = inhibition above about 35%, passing the limit was not always enough; inconclusive = no clear call, values can overlap the other calls
BoNT A protease = BoNT A light chain protease inhibition; multiplex microsphere protease substrate cleavage, flow cytometry; inhibition, % at 10 µM; hit rate 0.17% among 360,000
3CLpro inhibitor = SARS-CoV 3CLpro protease inhibition; P0C6X7; hit rate 0.14% among 290,000; inhibition, % at 6 µM; recombinant SARS-CoV 3CLpro, quenched FRET peptide cleavage; AID 1706; in the data active = inhibition above about 12%
Anthrax LF prot = blocks Bacillus anthracis lethal factor protease; inhibition, % at 10 µM; P15917; hit rate 0.12% among 360,000; multiplex microsphere protease cleavage assay, LF
Target sequence (P15917 whole entry, looked up): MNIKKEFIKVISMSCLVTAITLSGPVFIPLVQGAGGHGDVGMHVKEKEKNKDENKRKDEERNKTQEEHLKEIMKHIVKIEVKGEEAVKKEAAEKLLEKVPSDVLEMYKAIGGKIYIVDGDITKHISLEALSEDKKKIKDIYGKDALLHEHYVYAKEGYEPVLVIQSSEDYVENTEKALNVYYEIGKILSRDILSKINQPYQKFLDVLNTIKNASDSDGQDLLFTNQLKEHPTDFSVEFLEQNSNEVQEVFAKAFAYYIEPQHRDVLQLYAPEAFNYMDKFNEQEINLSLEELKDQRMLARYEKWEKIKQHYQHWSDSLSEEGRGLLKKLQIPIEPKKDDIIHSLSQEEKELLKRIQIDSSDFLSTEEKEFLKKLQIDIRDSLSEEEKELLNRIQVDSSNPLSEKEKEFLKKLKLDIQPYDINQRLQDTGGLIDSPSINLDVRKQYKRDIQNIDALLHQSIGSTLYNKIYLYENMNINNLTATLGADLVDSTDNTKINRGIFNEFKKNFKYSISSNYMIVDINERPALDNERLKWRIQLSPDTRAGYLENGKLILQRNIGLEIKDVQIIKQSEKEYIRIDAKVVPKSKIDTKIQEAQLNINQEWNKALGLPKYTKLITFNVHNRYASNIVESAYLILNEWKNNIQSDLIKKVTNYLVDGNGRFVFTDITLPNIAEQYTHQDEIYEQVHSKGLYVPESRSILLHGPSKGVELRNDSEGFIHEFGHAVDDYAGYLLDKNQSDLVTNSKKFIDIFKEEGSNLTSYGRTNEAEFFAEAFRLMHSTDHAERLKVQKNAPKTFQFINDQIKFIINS
Each line names hits and unclear results; the compound was inactive in the other large screens. An excerpt weighted towards active compounds, which were near 3.9% of everything screened. Cut-off read from the data, not from the text of the source, unless noted: active = inhibition above about 30%; inconclusive = no clear call, values can overlap the other calls; inactive = below that.

COc1ccc(S(=O)(=O)NCCCCCC(=O)NCCCN2CCOCC2)cc1	Bead autofluor 20933 (no result: CCHFV vOTU inh)
O=C(Nc1cccc(-c2nc3ncccc3o2)c1)c1sc2ccccc2c1Cl	Bead autofluor 18637
O=C(Nc1cc(C(F)(F)F)cc(C(F)(F)F)c1)c1ccc(Cn2cc(C(F)(F)F)ccc2=O)cc1	Bead autofluor 20069, BoNT A protease inconclusive
CCN(CC)c1ccc(/C=C/c2ccc3ccc(OC)cc3[n+]2CC)cc1	BoNT A protease 59.5
O=C(Nc1cccc(NC(=O)c2cccc(Cl)c2)c1)c1cccnc1	none
Nc1c(C(=O)NCc2ccccc2)c2nc3ccccc3nc2n1CCCN1CCOCC1	none
Cc1cnc(C(=O)N2CCN(S(=O)(=O)c3ccc4ccccc4c3)CC2)cn1	Bead autofluor 20208
Cc1cccc(C(=O)Nc2sc(C)c(-c3ccccc3)c2C#N)c1	none
CC1(C)CC(CCC(=O)Nc2ccc(S(N)(=O)=O)cc2)C(=O)O1 (stereo not given)	Bead autofluor 22673, BoNT A protease inconclusive
O=C(COC(=O)c1cccnc1Cl)c1ccc(Cl)cc1Cl	Bead autofluor 19499
COC(=O)[C@]12C[C@H](CC(=O)N3CCCCC3)C(=O)N(CCc3ccc(OC)c(OC)c3)C1=C[C@H](C(C)(C)C)O[C@@H]2C	none (no result: Bead autofluor, BoNT F protease, BoNT A protease, 3CLpro inhibitor, Anthrax LF prot)
CCOc1c(Cl)cc(CNC(C)(C)CC(C)(C)C)cc1OC	Bead autofluor 21728
O=C(OC12CCCN(C1)/C(=C/c1cccc(Cl)c1)C2)c1ccc(Cl)cc1 (stereo not given)	none (no result: Bead autofluor, BoNT F protease, BoNT A protease, 3CLpro inhibitor, Anthrax LF prot)
Cc1cc(C)c2c(=O)n3c(nc2c1)C(Cc1ccccc1)NC(=O)c1cc2ccccc2cc1-3 (stereo not given)	none (no result: 3CLpro inhibitor)
Cc1ccc(-c2nn(CC(=O)NCC3CCCO3)c(=O)c3ccccc23)cc1 (stereo not given)	Bead autofluor 23922 (no result: CCHFV vOTU inh)
Cc1ccc(C(C(=O)NC2CCCC2)N(C(=O)c2csnn2)C2CCCC2)o1 (stereo not given)	Bead autofluor 21439, BoNT A protease inconclusive
COC(=O)c1ccccc1NC(=O)C1CCCN(S(=O)(=O)c2ccccc2)C1 (stereo not given)	Bead autofluor 19578, BoNT A protease inconclusive
Cc1cc(C)n(-c2nc3ccccc3c(=O)n2OCC(N)=O)n1	Bead autofluor 21858
N=Cc1c(O)n(-c2cccc(Cl)c2)c(=O)[nH]c1=O	Bead autofluor 23754
Cc1cc(C2C(C#N)=C(N)SC(N)=C2C#N)c(C)s1	BoNT F protease 40 (no result: CCHFV vOTU inh)
O=C(Nc1cc(C(F)(F)F)ccc1N1CCOCC1)c1cncc(Br)c1	Bead autofluor 22690
CCCn1c(SCC(=O)Nc2nc3c(s2)CCCC3)nc2c1c(=O)n(C)c(=O)n2C	Bead autofluor 23637
Nn1c(SCC(=O)N2c3ccccc3Sc3ccc(Cl)cc32)nnc1-c1cc(-c2ccc(F)cc2)n[nH]1	none (no result: Bead autofluor, BoNT F protease, BoNT A protease, 3CLpro inhibitor, Anthrax LF prot)
C=CCSc1nc(=O)n2cccc(C)c2n1	Bead autofluor 21125
CCN(CC)C(=O)CC[C@@H]1CC[C@]2(CCCN(Cc3ccncc3)C2)O1	none (no result: Bead autofluor, BoNT F protease, BoNT A protease, 3CLpro inhibitor, Anthrax LF prot)
CCCCOC(=O)Nc1ccc(C(=O)OCCC)cc1	Bead autofluor 22577
COc1cccc(-c2cnc(C(O)c3ccc(Cl)c(Cl)c3)[nH]2)c1 (stereo not given)	none (no result: 3CLpro inhibitor)
O=S(=O)(O)c1nc2ccccc2n1Cc1ccccc1	none
CCOc1ccccc1N(CC(=O)NCc1ccccc1)C(=O)CCC(=O)Nc1cc(C)ccn1	none
CCN(CC(=O)Nc1ccc(NC(C)=O)cc1)Cc1c(O)ccc2cc(Br)ccc12	none
COc1ccc2[nH]c3c(c2c1)CCN1C(=O)C(CC(=O)NC(C)(C)C)C[C@H](C(=O)N2CCCCC2)[C@@]31C (stereo not given in full)	none (no result: 3CLpro inhibitor)
CCOc1cccc(NC(=O)C(Cc2cccs2)c2nn[nH]n2)c1 (stereo not given)	Bead autofluor 20016
O=C1CCc2cc(S(=O)(=O)N3CCN(c4cccc(Cl)c4)CC3)ccc2N1	Bead autofluor 17938
O=C(NCCc1ccncc1)C(F)(F)F	Bead autofluor 24347
CCN1/C(=C/c2ccc3cc(C)cc(C)c3[n+]2CC)Sc2cc(C)ccc21	none
CN(C)CCOc1ccc(-c2c(-c3ccccc3)sc3ccccc23)cc1	none (no result: 3CLpro inhibitor)
O=C(Nc1ccc(N2CCOCC2)cc1)Nc1ccc(Cl)c(Cl)c1	Bead autofluor 17169
COc1ccc(NC2=Nc3ccccc3N3C2=Nc2c(c(C)nn2-c2ccc(C)cc2)C3c2cccnc2)cc1 (stereo not given)	BoNT F protease 44, BoNT A protease inconclusive, Anthrax LF prot 60
CCCCn1c(N)c(N(CCC(C)C)C(=O)CC2CCCCC2)c(=O)[nH]c1=O	Bead autofluor inconclusive (no result: 3CLpro inhibitor)
N#C/C(C(=O)c1ccccc1)=C1/CCCN1	Bead autofluor 23223
CCOC(=O)C(C)NC(=O)c1cn(-c2ccc(OC)cc2)c(=O)c2ccccc12 (stereo not given)	none
COC(=O)[C@]12C[C@H](CC(=O)NCc3cccc4ccccc34)C(=O)N(CCC3=CCCCC3)C1=C[C@H](C(C)C)O[C@@H]2C1CC1	none (no result: Bead autofluor, BoNT F protease, BoNT A protease, 3CLpro inhibitor, Anthrax LF prot)
CCOC(=O)C1CCN(Cc2cnc(Oc3ccc(N)cc3)s2)CC1	Bead autofluor 21292
Oc1ccc2[nH]cc(CCc3ccccc3)c2c1-c1ccccc1	none (no result: Bead autofluor, BoNT F protease, BoNT A protease, 3CLpro inhibitor, Anthrax LF prot)
CN(CC(=O)Nc1ccc(C#N)cc1)Cc1ccc(Cl)cc1	none
COc1ccc(C(Cl)=C(C=O)c2ccc(OC)c(OC)c2)cc1OC	none (no result: 3CLpro inhibitor)
COc1ccc(CN2C(=O)CN(C3CCCCCC3)C(=O)C2c2ccc(OC)c(OC)c2)cc1 (stereo not given)	none
C=CCN1C(=O)/C(=C/c2ccc(-c3ccc(F)cc3)o2)SC1=S	BoNT A protease 79, Anthrax LF prot 64
CCCNC(=O)c1noc2c1CCc1ccccc1-2	none
COCCNC(=O)c1ccc(NC(=O)C2(c3ccccc3)CCCC2)cc1	none
Cc1ccccc1Cn1cc(CN2[C@@H](CC(C)C)COc3cc(Br)ccc3S2(=O)=O)nn1	none (no result: Bead autofluor, BoNT F protease, BoNT A protease, 3CLpro inhibitor, Anthrax LF prot)
O=C(NCCCN1CCOCC1)c1ccc(CNS(=O)(=O)c2ccc(F)cc2)cc1	Bead autofluor 16290, BoNT A protease inconclusive
Cc1occc1-c1nnc(SCC(=O)N2CCCCC2)o1	none
CCN(c1ccccc1)S(=O)(=O)c1cc(OC)ccc1OC	Bead autofluor 22526
CSc1ccc(C(=O)NCC2CCN(C(=O)C(=O)c3cc4ccccc4o3)CC2)cc1	none (no result: Bead autofluor, BoNT F protease, BoNT A protease, 3CLpro inhibitor, Anthrax LF prot)
CCOC(=O)c1c(C2COc3ccccc3O2)csc1NC(=O)c1ccco1 (stereo not given)	Bead autofluor 21244
CCS(CC)=NS(=O)(=O)c1ccc(NC(C)=O)cc1	BoNT F protease 37
COc1ccc(C2CC3CN(C4CCCCC4)C(=O)C3N2C)cc1 (stereo not given)	none (no result: Bead autofluor, BoNT F protease, BoNT A protease, 3CLpro inhibitor, Anthrax LF prot)
O=C(CC1C(=O)NCCN1C(=O)Nc1ccc(C(F)(F)F)cc1)Nc1ccc(F)cc1 (stereo not given)	none
Cc1ccc(NC(=O)C(SCC(=O)O)c2ccccc2)cc1C (stereo not given)	none
Cc1c(Cl)cccc1NS(=O)(=O)c1ccc2c(c1)C1C=CCC1C(c1ccc(C(=O)O)cc1)N2 (stereo not given)	none (no result: CCHFV vOTU inh)
COc1ccc(OC)c(CCNC(=O)CCc2nnc3ccc(N4CCOCC4)nn23)c1	none
Cc1ccc(S(=O)(=O)NCC(=O)OC(C)C(=O)NCc2ccc3c(c2)OCO3)cc1 (stereo not given)	none (no result: 3CLpro inhibitor)
